Experimental data from the supplement of paper PMC11417369.
± gives the standard deviation of the averaged measurements. In all, about 25,000 sequences were measured (“ln(normalized median fluorescence intensity)”: median about 8.9, highest 2% from about 10 on). This excerpt belongs to a sample that is enriched for the highest values.

test system: PfAP2-LT AP2 domain (GST-tagged); experiment: gcPBM binding intensity (ln(normalized median fluorescence intensity)); higher = stronger DNA binding
How it was run: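 Binding intensity is defined as the maximum Masliner-normalised natural-log median intensity across replicate spots for either probe orientation. It was measured on an Agilent 4 × 180k array of primer-extended double-stranded 36-bp intergenic genomic probes and negative controls, to which GST-tagged P. falciparum DNA-binding domains made in E. coli were applied for 1 h in 1× PBS with 1% milk, 0.2 mg/ml BSA, 0.5% salmon testes DNA and 0.03% Triton X-100. Detection was by Alexa488 anti-GST antibody and scanning at 488 nm.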

Point of comparison: “TATATATAATATATATATATGGAAATTCTTTTAAAT [XGTACX_negctrl_site50]”, “gcPBM binding intensity (ln)” value 8.41 ± 0.38. Against it:
- ACATATATTATTATATGTACATATATTAATTATATA [XGTACX_site3400] — within error, 8.66 ± 0.28
- GCACACACAAAAAAAGCATGCATACTAGCTATTTTT [TGCATGCA_site18] — higher, 9.37 ± 0.42
- AAAAAAAGAAAAAAAACACACACAAATATAAATAAA [CACACA_site8309] — higher, 9.46 ± 0.39
- TACACAAAAATAAACACACACACATATATATATATA [CACACA_site1000] — higher, 9.79 ± 0.23
- TACCAAAAGAAACACACACACAAAATATATAAATAT [CACACA_site1869] — higher, 9.88 ± 0.28
- TACACGCATAAACACACACACACACCCATATATATA [CACACA_site8114] — higher, 10.24 ± 0.05
- CTTACCAAAAAACACACACACACAAAATATATAAAT [CACACA_site1870] — higher, 10.1 ± 0.24
- AAAAAATATAAAAAAACACACAAAAAAAAAAAAAAA [CACACA_site1382] — within error, 8.6 ± 0.59
- TACACAAAAATAAACACACACACATATAAATAAATA [CACACA_site6599] — higher, 9.76 ± 0.3
- AAAAAGAAAAAAAACACACACAAATATAAATAAATA [CACACA_site1183] — within error, 9.24 ± 0.49
- CACAAAAATAAACACACACACATATATATATATATA [CACACA_site4704] — higher, 10.21 ± 0.057
- ATATATATAAAACACACACACAAAAAAAATAAAGAC [CACACA_site117] — higher, 10.1 ± 0.28
- CACCCATAGAAACACACACACGCATAAAAAAAAAAA [CACACA_site1513] — higher, 9.56 ± 0.37
- ATTCTACACGCACATACACACATATAAATATAAATA [CACACA_site7582] — higher, 9.24 ± 0.35
- AATATGAATATCTATACACACACATATATATACACA [CACACA_site8459] — higher, 9.45 ± 0.26
- AAAAAAAAAAAATGTGCACACGCGTACACCCAAAAA [CACACA_site8614] — within error, 9.03 ± 0.4
- TAATGAAGATATATAACACACAAAAGTTATAAATAT [CACACA_site6678] — within error, 8.97 ± 0.43
- AAAATATAGTAACACATACACACATATATATTTATA [CACACA_site2504] — higher, 9.19 ± 0.38
- ATAATATATATGAAATGTACATAAATTTAATGCGAC [XGTACX_site5394] — within error, 9.18 ± 0.45
- AACTGCAAAAAAAGACGTACAAATTATTAATTGCAA [XGTACX_site8929] — within error, 8.88 ± 0.54
- ATATAAATAACGTGTACACACATATGTATTTATATA [CACACA_site6520] — higher, 9.12 ± 0.31
- AATATACAAAATATCACACATATAAAATAATATATA [CACACA_site6067] — within error, 8.88 ± 0.45
- TTAATTAAGAAACACACACACATATATATATATATT [CACACA_site2290] — higher, 9.79 ± 0.12
- ACCATATAAATAAACACACACACACCCATATATATA [CACACA_site2321] — higher, 10 ± 0.36
- AAAAAAAAAAAAAACACACACACACCCATAAATATA [CACACA_site151] — higher, 10.2 ± 0.15
- GGAACAAATAATATCACACATATATATATATATATA [CACACA_site5670] — higher, 10.2 ± 0.41
- TACATAAAATATATCACACATATAATATATATATAT [CACACA_site5834] — within error, 8.86 ± 0.35
- AAAATTAACCGTAACACACACACATATATATATATA [CACACA_site3964] — higher, 9.96 ± 0.28
- AAAAAAAAAAAAAACACACACACAATAGTATATAAA [CACACA_site957] — higher, 9.55 ± 0.43
- AATTAACCGAAACACACACACATATATATATATATA [CACACA_site3963] — higher, 10.24 ± 0.064
- TCATAGTATAAACACACACACACACCCATATATATA [CACACA_site8512] — higher, 10.1 ± 0.31
- AAAAAAAATAAACACACACACATACCCATAAATATA [CACACA_site5980] — higher, 10 ± 0.13
- TTTTTTTTTTTTTTTACACACTATAGGGAAAAAAAA [CACACA_site1916] — within error, 8.21 ± 0.37
- AGAAAGAAAGAATACACACACACATATATATATATC [CACACA_site3744] — higher, 9.95 ± 0.3
- GAATTAAAATAATACGTACACACATGTATAATACAT [CACACA_site1004] — higher, 9.21 ± 0.29
- AAAAAATATATATCACGTGGTAATATATATATATAT [XGTACX_negctrl_site252] — higher, 9.16 ± 0.14
- CATAAATACATACATACACACATATTTATATTTATA [CACACA_site7071] — within error, 9.16 ± 0.4
- ATAATATATATATAAACACACAAAAAAAATTATATA [CACACA_site1534] — within error, 8.96 ± 0.42
- ATATAATATATATATAAACACACAAAAAAAATTATA [CACACA_site8434] — within error, 8.97 ± 0.45
- TATATATAAAAACACACACACACACCCTATAATTAT [CACACA_site4063] — higher, 10.18 ± 0.042
- TTGAAAATACAAAATTGTACAAAGATTTAAATAAAA [XGTACX_site1182] — within error, 8.7 ± 0.49
- TAAATAAGCACATACACACATACATACATACATAAA [CACACA_site4017] — higher, 9.44 ± 0.38
- TGAATAAATCAAAGCACACATACACCCACATATATA [CACACA_site286] — higher, 9.47 ± 0.24
- CATATACATCCACATACACACATACACCCATACACA [CACACA_site5038] — higher, 9.66 ± 0.28
- GCATACATCAAGCACACACACACACGCACACGCACA [CACACA_site6311] — higher, 10.2 ± 0.19
- AGAAGCATACATCAAGCACACACACCCACACCCACA [CACACA_site8014] — higher, 10 ± 0.37
- AATAAATAAGCACATACACACATACATACATACATA [CACACA_site6075] — higher, 9.54 ± 0.26
- ATACATCAAGGACACACACACACACCCACACCCACA [CACACA_site8013] — higher, 10.4 ± 0.27
- AAGCATACATCAAGCACACACACACCCACACCCACA [CACACA_site372] — higher, 10.3 ± 0.42
- AAATAAAAAAAAAAAAAAAATAACTTAAATGGGATA [TGCATGCA_negctrl_site595] — within error, 8.33 ± 0.58
- TGCATTATATTAAATTTTTTATTTGTTGATGTTATA [GTGCAC_negctrl_site371] — within error, 8.57 ± 0.47
- TAAAATATATATATGTGTACATAACATATAATTTTT [XGTACX_site1725] — within error, 8.6 ± 0.46
- TAAAATTTATAAACTACACACATATATATAGTAATA [CACACA_site3728] — within error, 8.8 ± 0.42
- TATATATAATATTTTTCACACACCATTTCCTTAAAC [CACACA_site1341] — within error, 9.04 ± 0.29
- AATCATGCTCCGGAAAGTACATAAATAAATAAATAA [XGTACX_site1690] — within error, 8.85 ± 0.56
- TAGAATATCCCCTACACACCCAAATAATTTACAAAT [CACACA_site4825] — higher, 9.3 ± 0.35
